Sampled rows, rich in hits. Any-hit rate of the full collection: about 1.3%.
RXFP1 ag = activates the human relaxin receptor RXFP1 | Q9HBX9 | HEK293T-RXFP1 cAMP TR-FRET, 30 min; response scale: percent of porcine relaxin response, buffer zero | Potency, µM (highest dose often 57.5 µM), without a hit: at the top dose activation, usual class: activators | hit rate 0.3% among 370,000 | AID 2676; active = well fitted activation curve with a large enough effect; inconclusive = small, poorly fitted or top-dose-only effect; also: potency is read from the fitted curve at half-maximal effect; % is scaled to controls: 0 for no effect and ±100 for the full control effect; nearly all actives have a fitted effect of over 60% in size
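Agonist response is measured as cAMP accumulation in an RXFP1-transfected HEK293T line under PDE4 inhibition. Values are scaled between buffer-only and 29 nM porcine relaxin, and EC50s come from standard Hill equation fits.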
gsp antag = antagonists of gsp mutant (McCune-Albright syndrome). gsp-mutant cells, cAMP HTRF, 30 min. Potency, µM (doses to about 76.9 µM), inactives show at the top dose activity change, negative = inhibition, actives largely listed as inhibitors. hit rate 0.4% among 340,000; calls by dose curve; cell line not stated here;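 also: intracellular cAMP measured with PDE inhibitor Ro 20-1724 present during compound exposure; potency is read from the fitted curve at half-maximal effect; % is scaled to controls: 0 for no effect and ±100 for the full control effect; nearly all actives have a fitted effect of over 65% in size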
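HTRF cAMP read-out (cAMP-d2 plus anti-cAMP antibody-K in lysis buffer, 30 min RT). Before lysis, cells are exposed to compounds with […] for 30 min at 37C in DPBS containing Ca/Mg, BSA and Tween 20.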
Akt phos inh = blocks phosphorylation of Akt; Neuro2A IGF-stimulated pAkt S473 HTRF, 20 min; hits give low values; activity change, % for hits at 50 µM; hit rate 0.32% among 360,000; AID 651550; in the data active = activity change below about -80%; inconclusive = mostly about -51% to -80%; also: % is scaled to controls: 0 for no effect and ±100 for the full control effect
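Single-point screen (50 µM final compound) in Neuro2A cells stimulated 20 min with 6 nM IGF at 37 deg C. After lysis, Ser473-phosphorylated Akt read by HTRF (ex 330 nm, em 615/665 nm) as the 665/615 ratio.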
gsp agonist = gsp mutant agonism; gsp mutant cells, cAMP HTRF, 30 min; Potency, µM (top dose mostly 76.9 µM), without a hit: top-dose activation (cAMP increase), most hits filed as activators; hit rate 0.13% among 340,000; active = well fitted activation curve with a large enough effect; inconclusive = small, poorly fitted or top-dose-only effect, or another doubt; inactive = no such curve, though single readings can be large or run the other way; cell line not stated here;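 also: phosphodiesterase inhibitor Ro 20-1724 added with compounds to block cAMP breakdown; potency is read from the fitted curve at half-maximal effect; nearly all actives have a fitted effect of over 60% in size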
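Cells stably selected in G418 were plated at 2000/well, grown 16-24 hr, then given compounds in DMSO with the PDE inhibitor […] (300 uM solution added) for 30 min at 37C; cAMP was read by HTRF.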
RXFP1 antagonist = blocks the human relaxin receptor RXFP1. AID 1259400. hit rate 0.59% among 350,000. HEK293-RXFP1, relaxin-stimulated cAMP HTRF, 30 min; hits give low values. activity change, negative = inhibition, % at 57.5 µM;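 active = activity change of -60% or lower, but not beyond a set lower limit; inconclusive = change between -60% and -40%, or beyond the set limit; inactive = change above -40%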; also: % is scaled to controls: 0 for no effect and ±100 for the full control effect
The depositor's hits bear a star; i = inactive; ? = inconclusive; nt = not tested or not shown; ! = not active in a repeat; [ ] = dose if it differs, or a comment.

SMILES	RXFP1 ag	gsp antag	Akt phos inh	gsp agonist	RXFP1 antagonist
O=C(Nc1ccc(Cl)cc1)c1cc2c(cc1O)[nH]c1ccccc12	5%	35µM*	i	-6%[15.4 µM]	-64*
CC(=O)Nc1ncc([N+](=O)[O-])s1	nt	nt	nt	nt	-4
CCN(Cc1ccc2c(c1)OCO2)C(=O)CSc1ncnc2sccc12	5%	11%	i	0%	-11
Cc1ccc(C(=O)Nc2cccc(O)c2)cc1S(=O)(=O)N1CCCCCC1	-1%	-8%	i	-5%	-83*!
COc1ccc2c(c1)CCc1c(C(=O)Nc3c(C)nn(Cc4ccc(C)cc4)c3C)noc1-2	1%	nt	nt	nt	-26
Cc1nc(SCc2ccc([N+](=O)[O-])cc2)n[nH]1	1%	1%	i	-24%	-73*
CC(=O)N1CCc2c(sc(NC(=O)C3CCCN3S(=O)(=O)c3cccs3)c2C(N)=O)C1 (stereo not given)	1%	-6%	i	0%[15.4 µM]	0
O=C(Nc1ccccc1)Nc1ncc([N+](=O)[O-])s1	1%	28µM*	i	-12%[15.4 µM]	-18
Cc1cc(C)c(C#N)c(SCCS(=O)(=O)c2ccc(Cl)cc2)n1	-5%	-22%	i	17%[15.4 µM]	-15
COc1ccc(C(CCNCc2ccc(N(C)C)cc2)c2ccccc2)cc1 (stereo not given)	1%	1%	i	-28%	-37
CC1CCN(C(=O)C2CCCCN2S(=O)(=O)c2cccc([N+](=O)[O-])c2)CC1 (stereo not given)	-2%	50µM*	i	-50%	-5
Cn1c(O)c(/C=C2\C=Nc3ccccc32)sc1=Nc1ccc(C(=O)O)cc1	0%	-10%	i	-1%	-16
CSc1nc(-c2ccccc2)c(C#N)c(=O)[nH]1	?	16%	i	?	36
CCN(CC)c1ncnc2ccc(Br)cc12	11%	1%	i	18µM*	11
CC1(C)CC(C(CC(=O)O)c2ccccc2)CCO1 (stereo not given)	2%	0%	i	2%	-1
COc1ccc(-n2c(=O)c3sc4ccccc4c3n(Cc3ccccc3C)c2=O)cc1OC	2%	nt	nt	nt	nt
COc1ccccc1NC(=O)Cn1c(C)cc(=O)c2cccc(OC)c21	1%	28µM*	i	1%[15.4 µM]	-11
C/C(=C1\CCOC(=O)S1)N(C=O)Cc1cnc(C)nc1N	nt	nt	nt	nt	3
CC(=O)N1CCc2c(sc(NC(=O)C3CCN(S(=O)(=O)c4cccs4)CC3)c2C(N)=O)C1	1%	-17%	i	-5%[15.4 µM]	-60*
O=C(NC1CCCCC1)C(c1ccccc1F)N(Cc1ccco1)C(=O)c1ccccn1 (stereo not given)	1%	0%	i	-2%[15.4 µM]	3
Cc1ccc(C(C)C)c(OCC(=O)Nc2nc3c(s2)CCCC3)c1	-1%	nt	nt	nt	-85*
NC(=O)c1cnn2c1NC(c1ccc(F)cc1)CC2C(F)(F)F (stereo not given)	0%	8%	-111%*	-12%	6
COC(=O)C(C(=O)OC)=C(/C=C/N(C)C)N(C)C	0%	5%	-104%*	-23%	-5
Cc1nc(SCC(=O)Nc2ccc(F)cc2)c2oc3ccccc3c2n1	?	40%	-90%*	15%	-3
CCOC(=O)CN1CCCC1=O	nt	nt	nt	nt	3
SMILES	RXFP1 ag	gsp antag	Akt phos inh	gsp agonist	RXFP1 antagonist
Cc1ccc(C)c(CN2C(=O)c3ccccc3S(=O)(=O)c3ccc(C(=O)N4CCCCC4)cc32)c1	0%	nt	nt	nt	-10
Cc1oc(-c2ccccc2)nc1CCC(=O)c1ccc(CC2SC(=O)NC2=O)cc1 (stereo not given)	nt	nt	nt	nt	-37
CC1(C)N=C(N)N=C(N)N1CCCCc1ccccc1	nt	-11%	i	14µM*	-6
Clc1ccc2c(c1)-c1nnc(Br)n1-c1ccccc1S2	1%	20µM*	i	2%	-12
CC(C)(C)C(=O)N1CCN(c2ccc(NC(=O)c3ccco3)cc2)CC1	1%	-8%	i	-6%	-83*
CCCCC(=O)N(CCOC)c1nnc(-c2ccc(OC)cc2)s1	6%	-5%	-103%*	?	3

Assay outcomes (PubChem)
